For eight molecules, activation and Potency results are on record in PubChem BioAssay (NCATS).

The target in assay [1] is Cellular tumor antigen p53 (Homo sapiens) (UniProt P04637). As to the kind of experiment: Primary qHTS for small molecule compounds that upregulate eGFP-tagged delta133p53alpha (in N-terminal) cells. (AID 2060322).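 Further: cells pre-induced with doxycycline then dosed without doxycycline; series mostly up to about 56 µM; 0% = DMSO vehicle and 100% = reference activator; nearly all actives have a fitted effect of over 75% in size.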 The note with it: NCI-H358 eGFP-delta133p53alpha fluorescence, 24 h; activation: hits give high values. The method in brief:
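NCI-H358 cells pre-induced 24 h with 10 ng/ml doxycycline for eGFP-delta133p53alpha, plated dox-free and exposed 24 h at 37C to titrated compounds. Fixed, Hoechst-stained; gated GFP peak intensity by laser scanning cytometry, normalized to DMSO (0%) and 57.5 uM 5-azacytidine (100%).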
(In general: In qHTS, concentration-response curves come from the screen itself.)

The target of assay [2] is Aldehyde dehydrogenase, mitochondrial (Homo sapiens) (UniProt P05091). In words: qHTS for Inhibitors of the Aldehyde Dehydrogenase Family (ALDH2) Primary screen (AID 2061308). Further: nearly all actives have a fitted effect of over 55% in size. Further: potency means the concentration at half of the fitted maximal effect.
In assay [3] the target is Retinaldehyde dehydrogenase 3 (Homo sapiens) (UniProt P47895). As to the kind of experiment: qHTS for Inhibitors of the Aldehyde Dehydrogenase Family (ALDH1A3) Confirmatory screens (AID 2061311). Further: potency means the concentration at half of the fitted maximal effect; nearly all actives have a fitted effect of over 60% in size.
For assay [4] the target is unchanged. As to the kind of experiment: qHTS for Inhibitors of the Aldehyde Dehydrogenase Family (ALDH1A3) Primary screen (AID 2061315). Further: potency means the concentration at half of the fitted maximal effect.
Assay [5] shares this target. In words: qHTS for Inhibitors of the Aldehyde Dehydrogenase Family (ALDH1A3) Validation screen (AID 2061312). Further: on the % scale 0 is the no-effect control and ±100 the full control effect; nearly all actives have a fitted effect of over 45% in size.
Assay [6] addresses Retinal dehydrogenase 2 (Homo sapiens) (UniProt O94788). As to the kind of experiment: qHTS for Inhibitors of the Aldehyde Dehydrogenase Family (ALDH1A2) Confirmation screens (AID 2061314). Further: nearly all actives have a fitted effect of over 65% in size. Further: potency means the concentration at half of the fitted maximal effect.
Assay [7] deals with Aldehyde dehydrogenase 1A1 (Homo sapiens) (UniProt P00352). As to the kind of experiment: qHTS for Inhibitors of the Aldehyde Dehydrogenase Family (ALDH1A1) Confirmatory screens (AID 2061316). Further: nearly all actives have a fitted effect of over 65% in size. Further: potency means the concentration at half of the fitted maximal effect.

“And” between values parts separate entries of the source, which are not always exact repeats. Equal entries are not always repeated. Inconclusive results are not listed. A number with no mark means an inactive call. The source made the active and inactive calls. The call rests on the fitted dose curve; in most records, active means well fitted curve in the direction sought with a large enough effect; inconclusive means small, poorly fitted or top-dose-only effect, or another doubt; inactive means no such curve, though single readings can be large; an effect the other way counts as inactive or inconclusive.

Sequence of Cellular tumor antigen p53 (Homo sapiens) (P04637 whole entry, looked up): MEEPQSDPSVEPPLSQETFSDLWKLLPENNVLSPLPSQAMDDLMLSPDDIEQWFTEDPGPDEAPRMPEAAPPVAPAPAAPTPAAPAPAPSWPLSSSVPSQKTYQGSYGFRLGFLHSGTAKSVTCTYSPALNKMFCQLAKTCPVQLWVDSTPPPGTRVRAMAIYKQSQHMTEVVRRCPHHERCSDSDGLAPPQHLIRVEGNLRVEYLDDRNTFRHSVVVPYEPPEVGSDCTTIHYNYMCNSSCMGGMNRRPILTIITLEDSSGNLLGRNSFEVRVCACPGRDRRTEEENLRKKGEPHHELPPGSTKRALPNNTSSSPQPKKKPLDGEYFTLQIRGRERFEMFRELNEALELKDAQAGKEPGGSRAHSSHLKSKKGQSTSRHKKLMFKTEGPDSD

`CNCCC(c1cccs1)c1ccc(O)c2ccccc12` (stereo unspecified): in assay [1], the activation is -7.67%. Moreover, in assay [2], the Potency result is “inactive”. Also, the figures for the Potency in assay [3] and in assay [4] were 22.5 µM (active) and 15.8 µM (active), respectively.

Take `CN(CCCNC(=O)c1ccc2nc3c(c(Cl)c2c1)CCCC3)Cc1ccccc1`: the activation in assay [1] is 20.5%. Besides, the Potency result in assay [2], in assay [5] and in assay [4] was “inactive” each time. The Potency is 8.96 µM (active) in assay [3], 7.12 µM (active) in assay [6] and 8.96 µM (active) in assay [7].

Regarding `CO/N=C(/C(=O)N[C@@H]1C(=O)N2C(C(=O)O)=C(CSC(=O)c3ccco3)CS[C@H]12)c1csc(N)n1`, the activation in assay [1] is -18.6% and -3.67%. Further, the Potency in assay [2] was 17.8 µM (active); in assay [3] it was 7.12 µM (active); in assay [6], 28.3 µM (active); in assay [7] it was 5.65 µM (active). Besides, in assay [4], the Potency entry was “inactive”.

On to `O=C(OC[C@H]1O[C@@H](Oc2ccccc2CO)[C@H](O)[C@@H](O)[C@@H]1O)c1ccccc1`, for which the activation in assay [1] was 7.63%. Further, in assay [2], the Potency entry is “inactive”.

With `COC(=O)C[C@H]1[C@]2(C)C3=C(C)[C@H](c4ccoc4)C[C@H]3O[C@@H]2[C@H](OC(C)=O)C2[C@](C)(C(=O)OC)C=CC(=O)[C@@]21C` (stereo partly specified), in assay [1], the activation was 11.6%. Moreover, in assay [2], the Potency result is “inactive”.

Take `Cc1cc(N=Nc2ccc(S(=O)(=O)Nc3ccccn3)cc2)c(N)cc1O`: the activation in assay [1] was -5%. In assay [2], the Potency result is “inactive”. For the same molecule, the Potency in assay [3] and in assay [7] was 11.3 µM (active) throughout.

For `Cc1ccc(C(=O)Nc2noc3ccccc23)cc1`, in assay [1], the activation was -1%. For the same molecule, the Potency entry in assay [2], in assay [6] and in assay [7] was “inactive” each time. Further, the Potency in assay [3] is 1.27 µM (active); in assay [4], 5.01 µM (active).

For `COc1cc(OC)c(NC(=O)c2ccc(Cc3cc4c(cc3C)C(C)(C)CCC4(C)C)o2)c(OC)c1`, the activation in assay [1] was 10.5%. Also, the Potency entry in assay [2] was “inactive”. Further, the Potency is 4 µM (active) in assay [3], 5.65 µM (active) in assay [6] and 5.04 µM (active) in assay [7].
